Experimental findings from PubChem BioAssay are described below.

The nature of assay [1]: yeast TOR pathway RPL19A-GFP modulators, primary screen, cell-based, S. cerevisiae, multiplex flow cytometry (AID 1862).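 Further: lower values mimic rapamycin by blocking the RPL19A rise seen in DMSO cells.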 The note with it: S. cerevisiae RPL19A-GFP strain, flow cytometry fluorescence, 3 h; at 10 µM; stronger effect = lower value. (In general: In flow cytometry, cells or beads pass a laser one at a time.)
Assay [2] in a line: modulators of MEP2-GFP levels in yeast, primary screen, S. cerevisiae, multiplex flow cytometry (AID 1867;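 active means GFP response, as percent of the DMSO control, above the screen-wide mean plus 3 SD, about 139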;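 further: median GFP channel fluorescence of barcode-gated MEP2-GFP cells measured by flow cytometry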). The note with it: S. cerevisiae MEP2-GFP strain, 3 h, at 10 µM, stronger effect = higher value, 100% means same as DMSO wells.
Assay [3] in a line: modulators of CIT2-GFP expression in yeast, primary screen, S. cerevisiae, GFP fusion, multiplex flow cytometry (AID 1870;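 active means percent response above a set limit, the screen-wide mean plus 3 SD, cut at about 130% in these data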;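 further: barcoded CIT2-GFP strain pooled with four other GFP strains with rapamycin as positive control; median GFP fluorescence per well over plate mean of DMSO wells so 100% = DMSO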). The note with it: 3 h, at 10 µM, stronger effect = higher value.
A short description of assay [4]: modulators of LAP4-GFP expression in yeast, primary screen, S. cerevisiae, multiplex flow cytometry (AID 1873;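 active means GFP signal, as percent of the solvent control, above the screen mean plus 3 SD, about 149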). The note with it: 3 h, at 10 µM, stronger effect = higher value.
The nature of assay [5]: modulators of AGP1-GFP expression in yeast TOR pathway, primary screen, cell-based, multiplex flow cytometry, S. cerevisiae (AID 1887;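 active means GFP signal above the screen-wide mean plus 3 SD, that is over about 124.5% of the solvent control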;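 further: AGP1-GFP fusion strain of S. cerevisiae within a five-strain barcoded multiplex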). The note with it: 3 h, at 10 µM, stronger effect = higher value.
Assay [6] can be described thus: inhibitors of CD8+ T cell-vesicle binding, pilot screen, LFA-1/ICAM-1 modulator project, MLPCN validation set, flow cytometry (AID 2523;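 active means response below a set limit, under 55% cells CD8-positive and vesicle-bound, and CD8 cells' 90th-percentile brightness under 279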;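 on vesicle binding response: mean PE anti-B7-1 fluorescence of CD8+ cells relative to row control; 100% = QL9-loaded vesicles with DMSO vehicle in the same plate row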). The note with it: 2C mouse CD8+ T cells, at 7 µM, stronger effect = lower value; double positive events: measured here: CD8+/vesicle+ event percentage.
Assay [7] deals with Integrin beta-1 (Homo sapiens) + Integrin alpha-4 (Homo sapiens) (UniProt P13612+P05556). As to the kind of experiment: inhibition of HUTS-21 binding to VLA-4, pilot screen, VLA-4 allosteric modulator project, U937 cells, HUTS-21 mAb, flow cytometry, validation set (AID 2674;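 active means inhibition above 50%, about 3 SD of the validation set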;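 further: antibody binding induced by the VLA-4 ligand LDV present at three times its Kd; 0% = LDV ligand with antibody and no compound and 100% = antibody without LDV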). The note with it: HUTS-21 LIBS mAb binding, at 6.7 µM, stronger effect = higher value, binding induced by LDV ligand.

Assay [8] is described as follows: superoxide lowering in aged yeast cells, pilot screen, validation compound set (AID 2706;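 active means superoxide response below 65% of plate, a cut near 3 SD across the whole screen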;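 further: yeast exposed to compound for one week at 30 degrees C before staining; 100% = mean of all compound wells on the same plate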). The note with it: S. cerevisiae aging, superoxide DHE fluorescence; at 10 µM; stronger effect = lower value.
Assay [9] concerns the target Beta-adrenergic receptor kinase 1 (Homo sapiens) (UniProt P25098). As to the kind of experiment: GRK2 binders displacing RNA aptamer, biochemical, validation, human GRK2, bead flow cytometry (AID 488806;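 active means aptamer binding inhibition above 30%, about 3 SD of noise from non-fluorescent compounds; inactive means inhibition at or below 30%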). The note with it: bead-bound GRK2, FAM-aptamer displacement, at 10 µM, stronger effect = higher value.
In assay [10] the target is Beta-2 adrenergic receptor (Homo sapiens) (UniProt P07550). As to the kind of experiment: beta2AR agonists driving receptor internalization, pilot screen, cell-based, FAP fluorogen, flow cytometry, validation set (AID 504459;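 active means percent response above 42, roughly 3 SD of non-fluorescent test compounds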;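 further: agonist-driven loss of surface beta2AR via internalization measured by FAP dye flow cytometry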). The note with it: Am2.2-beta2AR cells, FAP surface receptor flow cytometry; at 10 µM; stronger effect = higher value.
The target in assay [11] is AP-2 complex subunit beta (Homo sapiens) (UniProt P63010). Briefly: inhibitors of arrestin peptide binding to AP2, pilot screen, biochemical, validation set, GST-AP2 beads, flow cytometry (AID 504541;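 active means inhibition above 54%, about 3 SD of non-fluorescent compounds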;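 further: AP2 carries R879A mutation and is captured from E. coli lysate; bead-bound FITC arrestin peptide fluorescence measuring arrestin peptide binding to AP2; 0% = DMSO wells and 100% = excess unlabeled arrestin peptide control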). The note with it: FITC arrestin peptide, at 10 µM, stronger effect = higher value, AP2 beta2 appendage fragment, R879A mutant.
Assay [12] can be described thus: yeast V-ATPase proton transport modulators, S. cerevisiae, pHLuorin, HTS validation (AID 504600; in the data active means response above about 15%;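 further: plate controls were DMSO for no effect and reference compound for full effect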). The note with it: S. cerevisiae pHLuorin cytosolic pH, at 10 µM, stronger effect = higher value.
In assay [13] the test system is anti-desmoglein-3 scFv antibody binding to human DSG3. As to the kind of experiment: inhibitors of anti-DSG3 scFv binding to DSG3, pilot screen, biochemical, validation compound set, bead-based, flow cytometry (AID 588368;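 active means binding below the plate cutoff, the plate median minus 3 SD, with a reading above zero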;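 further: signal is the median channel fluorescence of bead-bound GFP antibody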). The note with it: Protein G beads, DSG3-Fc, scFv-GFP binding, at 10 µM, stronger effect = lower value.
Assay [14] in a line: inhibitors of fungal efflux pumps CDR1, CDR2, MDR1, pilot screen, validation compound set, multiplex, phenotypic (AID 588506;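 active means efflux inhibition above 0.42, the validation set average plus 4 SD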;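 further: Nile Red retained in cells so higher fluorescence means more efflux inhibition; 0 = negative control wells and 1 = enniatin B 25 µM full block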). The note with it: S. cerevisiae pump-expressing triplex, Nile Red efflux flow cytometry; at 10 µM; stronger effect = higher value; the pumps come from Candida albicans.
The target in assay [15] is ATP-binding cassette sub-family B member 6 (Homo sapiens) (UniProt Q9NP58). As to the kind of experiment: ABCB6 transporter inhibitors, pilot screen, K562-ABCB6 cells, flow cytometry, validation set (AID 588550;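 active means inhibition above the screen-wide mean plus 3 SD, about 51%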;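 further: 0% = DMSO wells and 100% = benzethonium chloride 70 µM positive control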). The note with it: K562-ABCB6 porphyrin accumulation, 1 h, at 10 µM, stronger effect = higher value.
A short description of assay [16]: promoters of myeloid differentiation in arrested cells, primary screen, cell-based, GFP/MAC1 double positive, flow cytometry, validation set (AID 588685;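 active means differentiation response of at least 50%, scaled between solvent and reference control, from cells with both markers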;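 further: compound exposure lasts four days before antibody staining and flow analysis; 0% = DMSO wells and 100% = 5 µM fulvestrant positive control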). The note with it: ER-HoxA9 marrow cells, stronger effect = higher value, normalized: vehicle 0, fulvestrant 100.

Results filed as inconclusive are left out. The source made the active and inactive calls. Unless noted, no stated cut-off is given here; in the data, active means percent of DMSO control GFP below about 86%; inactive means the rest, inconclusive results apart.

Beta-adrenergic receptor kinase 1 (Homo sapiens), sequence (P25098 whole entry, looked up): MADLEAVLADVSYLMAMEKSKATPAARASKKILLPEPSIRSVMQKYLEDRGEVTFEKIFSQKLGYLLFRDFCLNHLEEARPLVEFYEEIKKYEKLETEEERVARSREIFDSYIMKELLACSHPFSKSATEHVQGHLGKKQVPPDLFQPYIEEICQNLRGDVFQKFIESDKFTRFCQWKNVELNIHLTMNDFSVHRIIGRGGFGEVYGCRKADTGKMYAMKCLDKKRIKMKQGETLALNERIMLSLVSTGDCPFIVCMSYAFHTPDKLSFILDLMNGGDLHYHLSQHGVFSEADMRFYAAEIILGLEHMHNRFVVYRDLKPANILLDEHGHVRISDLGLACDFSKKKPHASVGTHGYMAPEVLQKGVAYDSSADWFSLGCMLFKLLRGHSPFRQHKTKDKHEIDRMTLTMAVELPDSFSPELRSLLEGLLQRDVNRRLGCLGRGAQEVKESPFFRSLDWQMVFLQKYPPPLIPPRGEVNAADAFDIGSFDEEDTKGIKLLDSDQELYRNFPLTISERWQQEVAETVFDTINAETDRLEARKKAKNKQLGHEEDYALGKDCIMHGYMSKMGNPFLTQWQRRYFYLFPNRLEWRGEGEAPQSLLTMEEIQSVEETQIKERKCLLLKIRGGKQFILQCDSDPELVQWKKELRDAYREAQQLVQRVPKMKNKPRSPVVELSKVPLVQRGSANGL
AP-2 complex subunit beta (Homo sapiens), sequence (P63010 whole entry, looked up, the tested form may be a part, one chain of several): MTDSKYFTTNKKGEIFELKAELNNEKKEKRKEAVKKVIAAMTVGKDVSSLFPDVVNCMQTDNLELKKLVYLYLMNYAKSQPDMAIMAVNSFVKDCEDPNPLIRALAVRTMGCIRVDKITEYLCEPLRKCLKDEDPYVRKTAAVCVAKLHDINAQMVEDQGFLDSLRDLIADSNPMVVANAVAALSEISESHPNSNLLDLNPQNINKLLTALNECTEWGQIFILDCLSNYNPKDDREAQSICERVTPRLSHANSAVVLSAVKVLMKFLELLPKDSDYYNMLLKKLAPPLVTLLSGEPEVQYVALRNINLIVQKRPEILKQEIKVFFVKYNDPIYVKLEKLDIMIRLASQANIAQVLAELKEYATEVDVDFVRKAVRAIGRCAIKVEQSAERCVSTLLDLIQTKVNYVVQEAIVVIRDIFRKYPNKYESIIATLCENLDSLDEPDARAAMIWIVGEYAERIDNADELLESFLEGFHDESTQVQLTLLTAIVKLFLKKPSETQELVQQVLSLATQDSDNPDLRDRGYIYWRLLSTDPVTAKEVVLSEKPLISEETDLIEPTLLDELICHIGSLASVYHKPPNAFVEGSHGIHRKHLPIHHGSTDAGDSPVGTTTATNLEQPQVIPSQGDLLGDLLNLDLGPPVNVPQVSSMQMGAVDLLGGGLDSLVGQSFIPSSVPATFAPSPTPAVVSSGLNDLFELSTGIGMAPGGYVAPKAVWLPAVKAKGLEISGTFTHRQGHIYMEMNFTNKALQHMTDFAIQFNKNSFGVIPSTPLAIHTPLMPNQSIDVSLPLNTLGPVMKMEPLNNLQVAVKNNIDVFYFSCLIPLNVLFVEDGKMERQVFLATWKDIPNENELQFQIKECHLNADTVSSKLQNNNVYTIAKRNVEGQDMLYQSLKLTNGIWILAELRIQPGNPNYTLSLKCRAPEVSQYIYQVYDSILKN
Integrin beta-1 (Homo sapiens) + Integrin alpha-4 (Homo sapiens), sequence (P05556 whole entry, looked up): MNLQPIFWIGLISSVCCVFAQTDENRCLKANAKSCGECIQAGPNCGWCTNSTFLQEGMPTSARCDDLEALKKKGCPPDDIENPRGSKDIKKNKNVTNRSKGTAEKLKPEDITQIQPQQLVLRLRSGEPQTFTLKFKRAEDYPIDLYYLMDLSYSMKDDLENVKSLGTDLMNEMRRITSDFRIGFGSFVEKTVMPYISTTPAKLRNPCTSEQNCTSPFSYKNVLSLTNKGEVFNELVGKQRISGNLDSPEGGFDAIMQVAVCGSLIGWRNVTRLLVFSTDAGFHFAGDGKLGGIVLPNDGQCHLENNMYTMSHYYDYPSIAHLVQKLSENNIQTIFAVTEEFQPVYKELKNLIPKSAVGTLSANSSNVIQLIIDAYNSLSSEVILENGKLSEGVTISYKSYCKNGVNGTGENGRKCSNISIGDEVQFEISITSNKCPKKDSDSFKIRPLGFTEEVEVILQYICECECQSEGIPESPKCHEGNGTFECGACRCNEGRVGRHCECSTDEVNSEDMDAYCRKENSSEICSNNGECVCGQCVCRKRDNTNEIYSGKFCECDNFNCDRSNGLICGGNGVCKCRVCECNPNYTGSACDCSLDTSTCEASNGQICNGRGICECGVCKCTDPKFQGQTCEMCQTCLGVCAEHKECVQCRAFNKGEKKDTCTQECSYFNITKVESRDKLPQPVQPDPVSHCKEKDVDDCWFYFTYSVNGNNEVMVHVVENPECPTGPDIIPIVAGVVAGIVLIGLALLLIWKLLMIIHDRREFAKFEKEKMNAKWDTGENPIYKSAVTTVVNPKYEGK
Integrin beta-1 (Homo sapiens) + Integrin alpha-4 (Homo sapiens), sequence (P13612 whole entry, looked up): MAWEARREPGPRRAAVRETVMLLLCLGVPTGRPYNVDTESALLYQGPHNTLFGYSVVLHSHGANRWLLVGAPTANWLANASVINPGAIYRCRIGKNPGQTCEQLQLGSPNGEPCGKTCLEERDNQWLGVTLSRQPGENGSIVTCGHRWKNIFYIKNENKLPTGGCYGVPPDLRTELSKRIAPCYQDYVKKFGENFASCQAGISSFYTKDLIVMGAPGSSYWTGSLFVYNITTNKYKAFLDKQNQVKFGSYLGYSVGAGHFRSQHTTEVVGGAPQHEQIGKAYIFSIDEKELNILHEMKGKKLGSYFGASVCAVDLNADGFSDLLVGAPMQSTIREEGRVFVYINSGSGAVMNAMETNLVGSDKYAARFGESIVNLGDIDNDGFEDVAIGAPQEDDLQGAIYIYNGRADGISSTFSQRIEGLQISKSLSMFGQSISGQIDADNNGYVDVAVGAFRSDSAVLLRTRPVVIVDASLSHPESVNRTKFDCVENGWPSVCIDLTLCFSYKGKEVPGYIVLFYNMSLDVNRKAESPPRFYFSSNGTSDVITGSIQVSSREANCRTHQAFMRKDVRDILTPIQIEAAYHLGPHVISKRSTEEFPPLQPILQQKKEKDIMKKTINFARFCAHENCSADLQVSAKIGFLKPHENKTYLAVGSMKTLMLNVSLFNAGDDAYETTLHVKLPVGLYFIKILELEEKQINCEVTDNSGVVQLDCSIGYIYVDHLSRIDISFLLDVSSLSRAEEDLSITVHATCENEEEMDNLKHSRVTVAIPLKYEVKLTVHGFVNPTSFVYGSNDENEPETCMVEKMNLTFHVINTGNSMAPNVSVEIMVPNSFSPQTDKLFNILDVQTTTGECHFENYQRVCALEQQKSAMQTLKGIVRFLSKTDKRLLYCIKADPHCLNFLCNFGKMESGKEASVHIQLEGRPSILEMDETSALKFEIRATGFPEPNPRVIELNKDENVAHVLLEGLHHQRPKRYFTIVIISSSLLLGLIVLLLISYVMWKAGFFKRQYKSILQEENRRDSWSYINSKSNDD
Beta-2 adrenergic receptor (Homo sapiens), sequence (P07550 whole entry, looked up): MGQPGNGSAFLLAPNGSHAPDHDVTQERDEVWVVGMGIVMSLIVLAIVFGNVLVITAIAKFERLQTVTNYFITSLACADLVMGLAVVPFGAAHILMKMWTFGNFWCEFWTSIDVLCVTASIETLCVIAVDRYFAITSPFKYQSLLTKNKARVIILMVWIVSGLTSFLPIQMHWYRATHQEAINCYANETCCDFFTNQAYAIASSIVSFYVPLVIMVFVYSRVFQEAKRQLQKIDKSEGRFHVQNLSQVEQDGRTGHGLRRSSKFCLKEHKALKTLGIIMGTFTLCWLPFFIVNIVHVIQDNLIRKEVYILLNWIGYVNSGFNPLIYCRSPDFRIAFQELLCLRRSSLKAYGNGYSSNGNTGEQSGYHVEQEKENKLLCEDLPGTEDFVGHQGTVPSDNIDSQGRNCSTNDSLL
ATP-binding cassette sub-family B member 6 (Homo sapiens), sequence (Q9NP58 whole entry, looked up): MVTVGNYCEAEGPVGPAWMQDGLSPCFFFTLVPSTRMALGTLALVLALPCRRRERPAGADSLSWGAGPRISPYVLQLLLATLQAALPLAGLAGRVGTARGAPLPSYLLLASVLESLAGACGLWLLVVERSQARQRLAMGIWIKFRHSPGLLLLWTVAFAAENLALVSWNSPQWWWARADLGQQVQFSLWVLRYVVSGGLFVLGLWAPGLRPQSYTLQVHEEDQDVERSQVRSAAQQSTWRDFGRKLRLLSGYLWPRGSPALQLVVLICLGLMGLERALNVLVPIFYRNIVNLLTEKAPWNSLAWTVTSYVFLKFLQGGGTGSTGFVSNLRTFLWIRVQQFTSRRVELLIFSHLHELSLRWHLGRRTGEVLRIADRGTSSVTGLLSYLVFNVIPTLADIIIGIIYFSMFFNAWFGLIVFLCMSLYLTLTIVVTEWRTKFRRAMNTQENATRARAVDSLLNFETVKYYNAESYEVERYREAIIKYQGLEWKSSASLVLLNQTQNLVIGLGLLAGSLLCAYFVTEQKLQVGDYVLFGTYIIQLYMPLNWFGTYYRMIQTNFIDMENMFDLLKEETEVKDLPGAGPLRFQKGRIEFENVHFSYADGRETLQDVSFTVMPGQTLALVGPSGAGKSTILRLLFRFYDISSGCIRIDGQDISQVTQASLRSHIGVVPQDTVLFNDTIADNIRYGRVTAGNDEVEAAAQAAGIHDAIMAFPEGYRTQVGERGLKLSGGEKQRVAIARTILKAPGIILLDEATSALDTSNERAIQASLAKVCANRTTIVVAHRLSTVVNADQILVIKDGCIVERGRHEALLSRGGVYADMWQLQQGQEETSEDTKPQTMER

Consider `COc1ccc(C=O)c(OC)c1`, for which the percent of DMSO control GFP in assay [1] was 100% (inactive). Moreover, the GFP response vs DMSO in [2] was 98.6% (inactive); in [4], 99.5% (inactive). For the same compound, the percent response of DMSO control in [3] is 99% (inactive). Also, the GFP response, % of DMSO in assay [5] was 104% (inactive). For the same compound, the double positive events in assay [6] amounted to 60.9%. Further, the vesicle binding response in assay [6] was 188% (inactive). Besides, the inhibition is 26.1% (inactive) in assay [7], 62.3% (active) in assay [11] and -6% (inactive) in assay [15]. Further, the superoxide response (% of plate) in assay [8] is 93.3% (inactive). Moreover, the aptamer binding inhibition in assay [9] was 1% (inactive). The figures for the response in assay [10] and in assay [12] were -22.1% (inactive) and -1.57% (inactive), respectively. The binding (% of control) in assay [13] was 101% (inactive). The efflux inhibition (fraction of control) in assay [14] is 0.08 (inactive). Besides, the differentiation response in assay [16] was -9.91% (inactive).

Consider `CC(C)CN1CCN(Cc2cccn2-c2ccccn2)CC1CCO` (stereo not drawn), for which, in assay [1], the percent of DMSO control GFP was 90.9% (inactive). Moreover, the GFP response vs DMSO in [2] is 113% (inactive); in [4] it was 80.3% (inactive). Besides, the percent response of DMSO control in assay [3] is 103% (inactive). The GFP response, % of DMSO in assay [5] was 95.9% (inactive). Further, the double positive events in [6] came out at 64.2%. The vesicle binding response in assay [6] is 241% (inactive). The inhibition is 22.9% (inactive) in assay [7], -9.17% (inactive) in assay [11] and 16% (inactive) in assay [15]. Besides, the superoxide response (% of plate) in [8] was 114% (inactive). Besides, the aptamer binding inhibition in assay [9] was -2% (inactive). The figures for the response in assay [10] and in assay [12] were -7.51% (inactive) and 74.8% (active), respectively. Further, in assay [13], the binding (% of control) is 102% (inactive). For the same compound, the efflux inhibition (fraction of control) in assay [14] is 0.48 (active). For the same compound, in [16], the differentiation response is 1.64% (inactive).

Consider `O=C(N/N=C/c1ccc([N+](=O)[O-])o1)c1ccc(O)cc1`, for which the percent of DMSO control GFP in [1] was 103% (inactive). Further, the GFP response vs DMSO in assay [2] is 118% (inactive); in [4] it was 77.6% (inactive). Besides, in [3], the percent response of DMSO control was 112% (inactive). Also, the GFP response, % of DMSO in assay [5] is 97.5% (inactive). Also, in assay [6], the double positive events was determined as 47.6%. Moreover, the vesicle binding response in assay [6] was 209% (inactive). Also, the inhibition in assay [7] is -21.7% (inactive); in assay [11], -8.31% (inactive); in assay [15], 8% (inactive). The superoxide response (% of plate) in assay [8] was 136% (inactive). Moreover, in assay [9], the aptamer binding inhibition was -1% (inactive). The results for the response in [10] and in assay [12] were -5.96% (inactive) and 4% (inactive), respectively. For the same compound, the binding (% of control) in [13] is 110% (inactive). Moreover, the efflux inhibition (fraction of control) in assay [14] is 0.12 (inactive). Besides, the differentiation response in assay [16] was 14.7% (inactive).

For the compound `Cc1nnc(NS(=O)(=O)c2ccc(N)cc2)s1`, in assay [1], the percent of DMSO control GFP was 92.4% (inactive). In addition, the GFP response vs DMSO was 126% (inactive) in assay [2] and 83.6% (inactive) in assay [4]. For the same compound, the percent response of DMSO control in assay [3] is 92.6% (inactive). The GFP response, % of DMSO in assay [5] was 92.8% (inactive). In assay [6], the double positive events was 61.7%. The vesicle binding response in assay [6] was 123% (inactive). Also, the inhibition in assay [7] is 19.1% (inactive); in assay [11], 2.68% (inactive); in assay [15] it was 14% (inactive). Moreover, the superoxide response (% of plate) in assay [8] is 102% (inactive). Further, the aptamer binding inhibition in assay [9] was 8% (inactive). For the same compound, the results for the response in [10] and in [12] were 2.41% (inactive) and 0.26% (inactive), respectively. Further, the binding (% of control) in [13] was 100% (inactive). In [14], the efflux inhibition (fraction of control) was -0.24 (inactive). Moreover, the differentiation response in assay [16] was 0% (inactive).

One may read the inhibition as the change of the read-out against control, counted positive when it falls.
